p53 reactivator – qHTS assay for re-activators of p53 using a Luc reporter; AID 504706, 2011; Potency, µM (series often up to 92.2 µM), for inactives: at the highest dose activity change, positive = activation, usual class: activators; H1299 p53-A138V BP100-luciferase reporter, luminescence, 24 h; 0.063% of 320,000 active; further: potency means the concentration at half of the fitted maximal effect; % of control where 0% means no effect; nearly all actives have a fitted effect of over 45% in size
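H1299 (p53-null), stable ts p53-A138V + BP100-Luc; 1000 cells/well, Opti-MEM/10% FBS; cpd 4 pt, 1:5; 24 h, 37 deg C, 5% CO2; detection reagent 10 min RT; luminescence.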
Nrf2 inh – Nrf2 qHTS screen for inhibitors. A549 ARE-Fluc reporter, luciferase luminescence, 18-24 h. Potency, µM (titrated, usually from 46 µM), without a hit: top-dose activity change, negative = inhibition, actives largely listed as inhibitors. 2.1% of 360,000 active. AID 504444, 2011; further: potency means the concentration at half of the fitted maximal effect; on the % scale 0 is the no-effect control and ±100 the full control effect; nearly all actives have a fitted effect of over 60% in size
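Concentration-response testing used A549 ARE_Fluc cells at 5000 cells/well. Following an 18-24 h compound incubation, viability was read by fluorescence (Ex 405/Em 525) and luciferase output by luminescence.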
A549 tox-1 – Nrf2 qHTS screen for inhibitors: counterscreen for cytotoxicity; A549 ARE-Fluc cells, CellTiter-Fluor viability, 18-24 h; Potency, µM (doses to about 46 µM), for the others: at the top dose activity change, negative = cytotoxicity, most hits filed as inhibitors; 0.16% of 390,000 active; AID 504648, 2011; further: potency means the concentration at half of the fitted maximal effect; on the % scale 0 is the no-effect control and ±100 the full control effect
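A549 ARE_Fluc cells in 5% FBS OPTI-MEM were exposed to compounds in concentration-response for 18-24 h at 37 deg C. Viability was read by CellTiter-Fluor fluorescence (Ex 405/Em 525) after 30 min, before the luciferase read.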
IL-2 act – qHTS of IL-2 Activators | IL-2 activation reporter assay, cell-based qHTS; stimulated with anti-CD3/CD4/CD28 beads; in transgenic mouse T cells | activation, % (series mostly up to about 46 µM) | 0.065% of 360,000 active; in the data active means activation above about 50%; inconclusive means mostly about 30% to 49%; further: 0% is about no effect
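Readout is EGFP and DsRed signal by fluorescent plate cytometry after 18 h at 37 degrees C. Transgenic mouse T cells (750/well) received compound for 60 min before bead stimulation (anti-CD3, anti-CD4, anti-CD28); memory T cells served as non-tolerant control.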
Nrf2 activator – qHTS of Nrf2 Activators. AREc32 ARE-luciferase reporter (MCF7-derived line), luminescence, 24 h. Potency, µM (doses to about 46.1 µM), for the others: at the top dose activation, hits mostly activators. 0.31% of 410,000 active. AID 624171, 2012; further: potency means the concentration at half of the fitted maximal effect; % of control where 0% means no effect; nearly all actives have a fitted effect of over 65% in size
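ARE-driven firefly luciferase activity in AREc32 cells measured after a 24 hr compound exposure at 37 deg C, using Steady-Glo reagent and a 30 min room-temperature hold.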
BRCA1 expr up – qHTS Assay to Identify Small Molecule Activators of BRCA1 Expression; AID 624202, 2012; Potency, µM (titrated, usually from 46.1 µM), inactives show at the top dose activation, most hits filed as activators; 1.1% of 380,000 active; MCF7-BRCA1-FFLuc reporter, luminescence, 48 h; response scale: scaled: vehicle 0%, 10 µM genistein 100%; further: potency means the concentration at half of the fitted maximal effect; nearly all actives have a fitted effect of over 80% in size
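First, MCF7-BRCA1-FFLuc cells (2000/well) attach for 2 h; next, compounds are pin-added and incubated 48 h at 37 °C; finally, luciferase reagent is added and luminescence read after 15 min.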
FLuc enzyme inh – Nrf2 qHTS screen for inhibitors: Purified Fluc Biochemical Counterscreen for Hit Validation; 4% of 1,400 active; Potency, µM (highest dose often 57.5 µM), without a hit: at the highest dose activity change, negative = inhibition, most hits filed as inhibitors; purified firefly luciferase, luminescence inhibition; shares compounds with Nrf2 inh; further: potency means the concentration at half of the fitted maximal effect; on the % scale 0 is the no-effect control and ±100 the full control effect; nearly all actives have a fitted effect of over 65% in size
Target sequence (P08659 whole entry, looked up): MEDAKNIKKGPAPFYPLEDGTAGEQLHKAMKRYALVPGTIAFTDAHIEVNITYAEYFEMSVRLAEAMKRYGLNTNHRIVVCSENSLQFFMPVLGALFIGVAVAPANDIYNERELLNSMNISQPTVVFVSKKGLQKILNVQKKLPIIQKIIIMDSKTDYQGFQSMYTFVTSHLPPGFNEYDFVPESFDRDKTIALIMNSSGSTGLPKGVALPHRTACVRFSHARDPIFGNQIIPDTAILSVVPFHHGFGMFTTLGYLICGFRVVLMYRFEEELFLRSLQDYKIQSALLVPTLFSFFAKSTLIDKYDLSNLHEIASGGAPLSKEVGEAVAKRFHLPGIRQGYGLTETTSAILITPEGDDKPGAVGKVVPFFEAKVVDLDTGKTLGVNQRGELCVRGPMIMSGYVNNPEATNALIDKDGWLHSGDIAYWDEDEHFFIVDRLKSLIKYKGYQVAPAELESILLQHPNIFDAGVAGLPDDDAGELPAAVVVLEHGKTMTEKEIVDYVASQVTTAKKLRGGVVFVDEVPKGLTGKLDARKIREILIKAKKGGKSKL
A549 tox-2 – Nrf2 qHTS screen for inhibitors: A549 ARE-Fluc Cytotoxicity Counterscreen for Hit Validation; shares compounds with Nrf2 inh; A549 ARE-Fluc cells, cytotoxicity counterscreen; Potency, µM (titrated, usually from 46.1 µM), without a hit: at the highest dose activity change, negative = cytotoxicity, usual class: inhibitors; 2% of 1,400 active;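 further: potency means the concentration at half of the fitted maximal effect; cells exposed to compounds for 18 to 24 hours; on the % scale 0 is the no-effect control and ±100 the full control effect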
ARE-Fluc inh – Nrf2 qHTS screen for inhibitors: Nrf2 A549 ARE-Fluc Confirmation Assay for Hit Validation; shares compounds with Nrf2 inh; A549 ARE-firefly luciferase reporter, luminescence; Potency, µM (top dose mostly 46.1 µM), for the others: top-dose activity change, negative = inhibition, actives largely listed as inhibitors; 74% of 1,400 active; AID 720524, 2013; further: potency means the concentration at half of the fitted maximal effect; on the % scale 0 is the no-effect control and ±100 the full control effect; nearly all actives have a fitted effect of over 65% in size
* = called active by the depositor. The list is not random: actives were taken first. Their share in the collection is about 3.2%. Unless noted, the call rests on the fitted dose curve; in most records, active means well fitted curve in the direction sought with a large enough effect; inconclusive means small, poorly fitted or top-dose-only effect, or another doubt; inactive means no such curve, though single readings can be large; an effect the other way counts as inactive or inconclusive.

Cc1cc(C)c2oc(-c3ccc(NC(=O)c4cc(Br)ccc4Cl)cc3)nc2c1 was read as Nrf2 inh 5.8µM*, A549 tox-1 1%, Nrf2 activator 3%, FLuc enzyme inh -13%, A549 tox-2 -1% and ARE-Fluc inh 7.3µM*.
`Cc1oc(-c2ccc(Cl)cc2)nc1CS(=O)CC(=O)NCc1ccc(Cl)cc1` (centres undefined) gave Nrf2 inh -23%, A549 tox-1 -8% and Nrf2 activator -1%.
`COc1ccc(OC)c(/C=C/c2c3ccccc3cc[n+]2C)c1` gave BRCA1 expr up -72%.
Screening COc1ccc([C@H]2CC(=O)C=C(c3ccnc4ccc(Cl)cc34)C2)cc1 returned p53 reactivator -6%, Nrf2 inh 7.3µM*, A549 tox-1 -21%, IL-2 act -1, Nrf2 activator 0%, BRCA1 expr up -41%, FLuc enzyme inh 2%, A549 tox-2 -16% and ARE-Fluc inh 8.2µM*.
`CC(=O)Nc1ccc2c(c1)C(=O)c1ccccc1C2=O` gave p53 reactivator inconclusive, Nrf2 inh inconclusive, A549 tox-1 1%, IL-2 act -1, Nrf2 activator 7% and BRCA1 expr up inconclusive.
For C=CCn1c(O)c(N=NC(=S)Nc2ccccc2F)c2cc(S(=O)(=O)N3CCOCC3)ccc21 the results were p53 reactivator -3%, Nrf2 inh 5.8µM*, A549 tox-1 inconclusive, IL-2 act -5, Nrf2 activator 5%, BRCA1 expr up -53%, FLuc enzyme inh 1% and A549 tox-2 -28%.
Screening N#CCOc1ccc2oc(-c3ccco3)cc(=O)c2c1 returned p53 reactivator -4%.
`COc1ccc(C(=O)Nc2ccc(Cl)c(S(=O)(=O)N3CCOCC3)c2)cc1` gave p53 reactivator 19%, Nrf2 inh 9.2µM*, A549 tox-1 -14%, IL-2 act -1, Nrf2 activator 3%, BRCA1 expr up -25%, FLuc enzyme inh 21µM* and A549 tox-2 -12%.
Screening COc1ccc(CCN(C)C(=O)c2cccc(S(=O)(=O)N3CCN(c4ccc(F)cc4)CC3)c2)cc1OC returned Nrf2 inh 7.3µM*, A549 tox-1 -11%, IL-2 act -1, Nrf2 activator 4%, BRCA1 expr up -28%, FLuc enzyme inh -1%, A549 tox-2 -9% and ARE-Fluc inh 5.2µM*.
For CCCCN(C)C(=O)C1CCCN(c2ncnc3onc(C)c23)C1 (centres undefined) the results were Nrf2 inh 9.2µM*, A549 tox-1 -21%, Nrf2 activator 4%, FLuc enzyme inh -1%, A549 tox-2 -19% and ARE-Fluc inh 2.9µM*.
O=C(CSc1c2c(nc3ccc(Cl)cc13)CCCC2)N1CCN(c2cccc(Cl)c2)CC1 was read as Nrf2 inh 9.2µM*, A549 tox-1 -27%, Nrf2 activator 26%, FLuc enzyme inh 2%, A549 tox-2 inconclusive and ARE-Fluc inh inconclusive.
For CCOc1cc(Cl)c(S(=O)(=O)n2cc(C)nc2CC)cc1Cl the results were Nrf2 inh 8.2µM*, A549 tox-1 -8%, Nrf2 activator 0%, FLuc enzyme inh 3%, A549 tox-2 0% and ARE-Fluc inh 8.2µM*.
For COc1ccc(NS(=O)(=O)c2ccc(OC)c(N(C)S(=O)(=O)c3ccc(Cl)cc3)c2)cc1 the results were p53 reactivator inconclusive, Nrf2 inh 7.3µM*, A549 tox-1 inconclusive, IL-2 act -3, Nrf2 activator 6%, BRCA1 expr up -106%, FLuc enzyme inh -10%, A549 tox-2 inconclusive and ARE-Fluc inh 8.2µM*.
Screening Cc1cc(OC(C)C(=O)Nc2cccnc2)ccc1Cl (centres undefined) returned p53 reactivator -4%, Nrf2 inh 10%, A549 tox-1 2%, IL-2 act 0, Nrf2 activator -1% and BRCA1 expr up 12%.
Screening CCn1nc(C)c2c(-c3ccccc3)cc(=O)n(C(C)C(=O)NCCC(C)C)c21 (centres undefined) returned Nrf2 inh -10%, A549 tox-1 -13% and Nrf2 activator 5%.
COc1ccc(S(=O)(=O)NCc2cccnc2)cc1NC(=O)c1ccccc1 was read as p53 reactivator -3%, Nrf2 inh -2%, A549 tox-1 -7%, IL-2 act 0, Nrf2 activator 0% and BRCA1 expr up -27%.
For O=C(CCCN1CCC(O)(c2cccc(C(F)(F)F)c2)CC1)c1ccc(F)cc1 the results were Nrf2 inh 15%, A549 tox-1 -10%, IL-2 act 0, Nrf2 activator 7% and BRCA1 expr up -20%.
`CCN(C(=O)c1ccc(C(C)(C)C)cc1)c1nnc(Cn2nnc3ccccc32)s1` gave p53 reactivator 28%, Nrf2 inh 5.8µM*, A549 tox-1 inconclusive, IL-2 act -4, Nrf2 activator 5%, BRCA1 expr up -56%, FLuc enzyme inh 1%, A549 tox-2 -15% and ARE-Fluc inh 6.5µM*.
